Reference: PubChem BioAssay (EPA / NIEHS)
Calls of active or inactive are those of the source. How the source made its calls: active means hit-call score of the fitted dose curve at least 0.9, where 1 is the maximum; inactive means score below 0.9.

What follows are molecules tested on Interleukin 6 (IL6), IL6 (gene 3569) (assay: LTEA_HepaRG_IL6: Life Technologies and Expression Analysis (LTEA) Assay for Interleukin 6 (IL6) using HepaRG (AID 2283509)). Conditions: mRNA level, 48 h; actives raise or lower the signal.
Experimental: LTEA_HepaRG is a cell based, multiplexed-readout assay that uses HepaRG, a human liver cell line, with measurements taken at 48 hours after chemical dosing on a 96-well plate.LTEA_HepaRG_IL6 is one of 102 assay component(s) measured in the LTEA HepaRG cell culture assay. It is a marker of Inflammation.Data from the assay component LTEA_HepaRG_IL6 was analyzed into 1 endpoint. This assay endpoint, LTEA_HepaRG_IL6, was analyzed with bidirectional fitting relative to DMSO as the negative control and baseline of activity. Using a type of inducible reporter, measures of mRNA induction for gain or loss-of-signal activity can be used to understand regulation of transcription factor activity. To generalize the intended target to other relatable targets, this assay endpoint is annotated to the cytokine intended target family, where the subfamily is interleukins.
A total of 1060 chemcials from the ToxCast library were tested in eight-point concentration-response experiments. Cell culture and cytotoxicity assays were conducted at Thermo Fisher Scientific's Custom Services facility (Madison, WI). A single lot of human HepaRG cells (Thermo Fisher Scientific, Frederick, MD) was used for the cell culture experiments. 96-well format collagen type I coated plates of human HepaRG cells were prepared using established methods. Briefly, cryopreserved HepaRG cells were thawed, plated at a density of approximately 100,000 cells/well in HepaRG Thaw, Plate, and General Purpose media (HPRG770, Thermo Fisher Scientific), and incubated for 48 hours. 0.5% DMSO was selected as vehicle control to balance the requisite need of DMSO in HepaRG cultures to maintain differentiation (for example, baseline metabolism, proportions of hepatocytes vs. cholangiocytes), while enabling further hepatic receptor pathway activation (for example, PXR and CAR) in response to chemical exposure. 48 hours after plating, the culture medium was replaced with HepaRG Serum-Free Incudtion Media. Cells were exposed to each test chemical in duplicate and maintained in CO2 incubators for another 48 hours. Chemical plates were thawed to room temperature and 200x concentrations of treatment groups were prepared. 8-point conentration-reponse curves were made with the highest exposure at 100 uM, followed by half-log dilutions, all in 0.5% DMSO. Each test plate contained variouse controls, induction positive controls (1mM phenobarbital), cytotoxicity positive controls ([…] aflatoxin B1), vehicle controls (0.5% DMSO), and total lysis controls (0.5% DMSO). Cell morphology images were taken using an Essen IncuCyte FLR automated microscope, with six 96-well plates imaged in about 24 minutes. Images were captured and exported and JPEG files. Spent culture media was transfered to black-well plates for the LDH assay, and remaining media was sorted at -80 C for later use. Cells were treated with RLT buffer and frozen until shipped for gene expression analysis. Total RNA was isolated from the cell suspension in 75 uL of Buffer RLT (Qiagen, Germantown, MD 20874) by Quintiles/Expression Analysis (Durham, NC) using a custom isolation procedure. Total RNA from each plate well was transferred to a preamplification plate. Fluidigm's 96.96 Dynamic ArrayTM (Fluidigm, Amsterdam, the Netherlands) technology was used for gene expression analyses by quantitative reverse transcription polymerase chain reaction (qRT-PCR, performed by Quintiles/Expression Analysis, Durham, NC)89. Standard TaqManTM Assays (Applied Biosystems/ThermoFisher Scientific, Foster City, CA) were used to assess the expression of 93 genes selected based on their selectivity and sensitivity to important hepatic receptors known to be modulated by environmental chemicals; importance in human hepatocyte functionality; and hepatotoxicity. […]

Row | Structure (SMILES) | outcome | AC50
1 | O=C(O)c1cccc(C[C@@H]2COc3ccc(OCc4nc5cc(F)ccc5s4)cc3[C@@H]2O)c1 | inactive | 
2 | CC(C)CCCCCCOC(=O)C1CCCCC1C(=O)OCCCCCCC(C)C (stereo not given) | inactive | 
3 | CCCCCCOC(=O)CC(CC(=O)OCCCCCC)(OC(=O)CCC)C(=O)OCCCCCC | inactive | 
4 | C=CCc1cc(S(=O)(=O)c2ccc(O)c(CC=C)c2)ccc1O |  | 93.2 µM (active)
5 | CCCCCCCCCC | inactive | 
6 | O=c1[nH]cnc2c1ncn2[C@H]1CC[C@@H](CO)O1 | inactive | 
7 | OCCNCCO | inactive | 
8 | C[C@@H](Oc1ccc(CNC(=O)c2cccnc2Oc2ccc3c(c2)OCO3)c(F)c1)C(=O)O | inactive | 
9 | NC(=O)NN=Cc1ccc([N+](=O)[O-])o1 | inactive | 
10 | c1ccc2cc3ccccc3cc2c1 | inactive | 
11 | OCC(CO)(CO)CO | inactive | 
12 | C[C@]12C=CC(=O)C=C1CC[C@H]1[C@@H]3C[C@@H](O)[C@](O)(C(=O)CO)[C@@]3(C)C[C@H](O)[C@@]12F | inactive | 
13 | COCc1nnc(-c2ccc[n+]([O-])c2)n1-c1c(Cl)c(Cl)cc2[nH]c(=O)c(=O)[nH]c12 | inactive | 
14 | OC(Cn1cncn1)(Cn1cncn1)c1ccc(F)cc1F | inactive | 
15 | CCCc1ccccc1 | inactive | 
16 | NC(=O)N1c2ccccc2C=Cc2ccccc21 | inactive | 
17 | NNC(=O)c1ccncc1 | inactive | 
18 | Cn1c(=O)c2[nH]cnc2n(C)c1=O | inactive | 
19 | OC[C@H]1O[C@@H]2O[C@H]3[C@H](O)[C@@H](O)[C@@H](O[C@H]4[C@H](O)[C@@H](O)[C@@H](O[C@H]5[C@H](O)[C@@H](O)[C@@H](O[C@H]6[C@H](O)[C@@H](O)[C@@H](O[C@H]7[C@H](O)[C@@H](O)[C@@H](O[C@H]1[C@H](O)[C@H]2O)O[C@@H]7CO)O[C@@H]6CO)O[C@@H]5CO)O[C@@H]4CO)O[C@@H]3CO | inactive | 
20 | O=C1CN(N=Cc2ccc([N+](=O)[O-])o2)C(=O)N1 | inactive | 

Row | Structure (SMILES) | outcome | AC50
21 | CCCCOC(=O)c1ccccc1 | inactive | 
22 | NC(=O)N(O)[C@@H]1COc2cc(OCc3ccccc3)ccc21 | inactive | 
23 | CCCOc1ccc(S(=O)(=O)N2CCN(CC)CC2)cc1-c1nc2c(CC)n(Cc3ccccn3)nc2c(=O)[nH]1 | inactive | 
24 | CCN(CC)C(=S)SSC(=S)N(CC)CC | inactive | 
25 | OCCOCCOCCO | inactive | 
26 | O=C(NO)C1(NS(=O)(=O)c2ccc(Oc3ccc(F)cc3)cc2)CCOCC1 | inactive | 
27 | Cc1nccn1-c1ccc(Sc2cccc(C3(C(N)=O)CCOCC3)c2)cc1 | inactive | 
28 | CCCCC(CC)C(=O)OCCOCCOCCOC(=O)C(CC)CCCC (stereo not given) | inactive | 
29 | Cc1nc(-c2ccccn2)ncc1C(=O)Nn1cc(C)c2cc(F)ccc21 | inactive | 
30 | O=C(O)c1ccc2c(c1)nc(C(=O)NC1CCN(C3CC3)CC1)n2Cc1cc(-c2ccc(Cl)s2)on1 | inactive | 
31 | COc1cc(C(C)C)c2c(c1)S(=O)(=O)N(COc1cc(=O)n3cccc(OCCN4CCCCC4)c3n1)C2=O |  | 12.5 µM (active)
32 | COc1cc2c(c(OC)c1OC)-c1ccc(OC)c(=O)cc1[C@@H](NC(C)=O)CC2 |  | 0.144 µM (active)
33 | CCc1cccc(CC)c1N | inactive | 
34 | CCCCCCCC/C=C\CCCCCCCC(=O)OC[C@@H](O)[C@H]1OC[C@H](O)[C@H]1O | inactive | 
35 | O=C(O)[C@H](O)[C@@H](O)C(=O)O | inactive | 
36 | COS(C)(=O)=O | inactive | 
37 | CCCCCOC(C)=O | inactive | 
38 | CCCCCCCCCCCCCCO | inactive | 
39 | CCCCCCCCN(C)C | inactive | 
40 | O=S1(=O)CCCO1 | inactive | 
